Data from PubChem BioAssay.

What follows are compounds tested on PRMT1 (protein arginine N-methyltransferase 1) (assay: PRMT1 binders on small-molecule microarrays, primary screen, biochemical, small-molecule microarray, 635 nm fluorescence (AID 1088)). Conditions: small-molecule microarray binding, higher = more signal.
For `CCCCC(=O)N(Cc1ccccc1F)[C@@H]1CC(C(=O)NCCO)=C[C@H](Oc2c(I)cc(CO)cc2OC)[C@H]1O`, the composite z-score was 1.54.
`COc1ccc([Si](C)(C)[C@H]2[C@H](CCO)O[C@@]3(C(=O)N(Cc4cccc(N5C(=O)c6cccc7cccc5c67)c4)c4ccccc43)[C@@H]2C)cc1` gave a composite z-score of 1.16.
Compound `CC(C)C(CO)N1C(=O)[C@@H]2[C@H]3C(=O)OCC=C[C@H]3OC23C=CCN(c2ccc4ccccc4c2)C(=O)[C@@H]13` (stereo partly specified) has a composite z-score of -0.382.
`CCOC(=O)C[C@H]1[C@H](OC(=O)c2ccccc2-c2ccccc2)[C@@H](NC(=O)c2ccc(-c3ccccc3)cc2)c2cc(OCCCO)ccc2N1C(=O)c1ccccc1` showed a composite z-score of 0.997.
`CN(C)CCCC[C@@H]1NC(=O)[C@@H]2C[C@H](C(=O)NCCCCCCN)[C@H](c3ccc(O)cc3)N2C1=O` showed a composite z-score of 1.18.
With `CN1C(=O)C2C(C1=O)C1C=C(c3ccc(CO)cc3)C2C(C2CC2)N1Cc1sc2ccccc2c1Cl` (stereo unspecified) the composite z-score was 1.55.
`O=C1C2C=CC(C(O)c3ccc(B(O)O)cc3)N(Nc3ccc([N+](=O)[O-])cc3)C2C(=O)N1c1ccccc1` (stereo unspecified) was tested, and the composite z-score was 1.26.
With `CCCNC(=O)[C@@]1(C)c2ccccc2C(=O)N(Cc2ccc(OC(F)(F)F)cc2)[C@H]1c1ccc(CO)cc1` the composite z-score was 0.294.
Work on `[N-]=[N+]=NCc1ccccc1[C@H]1OC(c2ccc(OCCCO)cc2)=N[C@@]1(Cc1ccccc1)C(=O)O` yielded a composite z-score of 1.55.
In the case of `CCCC[C@@H]1C[C@H]1[C@@H](NC(=O)c1ccccc1)c1ccc(-c2ccccc2)cc1`, the composite z-score is reported as 0.409.
In the case of `C=C(CCCC)/C(=C/C[C@H](OC(C)=O)c1ccc(CO)o1)c1cc(C(=O)OC)ccc1OC`, the composite z-score is reported as 1.56.
